ATXN viability = viability counter-screen for ATXN expression inhibitors. S2 cells (HEK-293 line with an ATXN2-luciferase reporter) viability, CellTiter-Fluor protease fluorescence, 24 h. Potency, µM (doses to about 56.7 µM), actives largely listed as cytotoxic. actives 0.49% (n = 400,000); also: nearly all actives have a fitted effect of over 40% in size
TDP1 cell noCPT = qHTS for Inhibitors of human tyrosyl-DNA phosphodiesterase 1 (TDP1): qHTS in cells in absence of CPT; DT40 Tdp1-/- hTDP1 cells, no CPT, ATP luminescence, 48 h; Potency, µM (titrated, usually from 46.2 µM), usual class: inhibitors; actives 15% (n = 420,000); also: nearly all actives have a fitted effect of over 55% in size
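Stably hTDP1-transfected Tdp1-null chicken DT40 cells were treated with library compounds minus camptothecin and grown for at least 48 hr at 37 °C, after which cellular ATP was quantified by luminescence.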
HepG2 tox = HepG2 cytotoxicity, counter-screen for TGF-b inhibitors; HepG2 CAGA-GFP viability, ATP luminescence, 18 h; Potency, µM (highest dose often 46.1 µM), usual class: cytotoxic; actives 0.76% (n = 410,000); AID 588856
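HepG2 CAGA-GFP cells (1000/well, DMEM with 1% FBS) received compound, then TGF-beta at 500 pg/mL final, and were incubated 18 hours at 37 degrees C. Viability was read by CellTiter-Glo luminescence. Media-only wells were set as complete cell-killing and DMSO as no toxicity.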
ATXN2 expr inh = reduces ATXN2 reporter expression in HEK-293 cells; HEK-293 ATXN2-luciferase reporter, luminescence, 24 h; Potency, µM (titrated, usually from 57 µM), most hits filed as inhibitors; actives 0.72% (n = 360,000); AID 1745845; also: nearly all actives have a fitted effect of over 55% in size
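ATXN2-luciferase reporter cells (luciferase flanked by upstream and downstream ATXN2 gene portions) were treated 24 h at 37 °C with compounds at up to 57 uM. SteadyGlo luminescence gave expression; GF-AFC fluorescence gave viability.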
TDP1 cell CPT = DT40-hTDP1 cell growth loss with CPT | Potency, µM (titrated, usually from 46.2 µM), usual class: inhibitors | AID 686979 | actives 12% (n = 420,000) | chicken DT40 Tdp1-/-;hTDP1 cells + 20 nM CPT, ATP luminescence, 48 h; also: nearly all actives have a fitted effect of over 55% in size
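Chicken DT40 Tdp1-/- cells complemented with human TDP1, 400 cells/well, exposed to compounds plus 20 nM camptothecin for at least 48 h at 37 C; viability read as ATP content by CellTiter-Glo luminescence.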
TGFb SMAD3 inh = blocks TGF-b signaling. HepG2 CAGA-GFP TGF-b/SMAD3 reporter, GFP fluorescence, 18 h; TGF-beta stimulated, 500 pg/mL final. Potency, µM (top dose mostly 46.1 µM), usual class: inhibitors. actives 1.2% (n = 410,000); also: nearly all actives have a fitted effect of over 65% in size
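HEPG2 CAGA-GFP, 1000 cells/well; 2 h settle, 37 C; cpd via pin tool; TGF-b 500 pg/mL final; 18 h, 37 C; GFP imaging ex488/em500-530; %Activity normalised to -TGF-b and +DMSO controls; CRC fit, curve class.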
Each line names hits and unclear results; the compound was inactive in the other large screens. In the library only some 17% were active in any assay of this set; here they are far more common. Calls follow the shape of the dose curve; as a rule, active = well fitted curve in the direction sought with a large enough effect; inconclusive = small, poorly fitted or top-dose-only effect, or another doubt; inactive = no such curve, though single readings can be large; an effect the other way counts as inactive or inconclusive.

NC(=O)NC1NC(=O)NC1=O (stereo not given)	none
Cc1ccc2nc(-c3ccc(Br)cc3)cc(C(=O)NCC3CCCO3)c2c1 (stereo not given)	TDP1 cell noCPT 15µM, TDP1 cell CPT 15µM (no result: ATXN2 expr inh)
CCc1nnc(SCC(=O)Nc2cccc(C(F)(F)F)c2)c2cc3oc(C)cc3n12	TDP1 cell noCPT inconclusive, TDP1 cell CPT inconclusive (no result: ATXN viability, ATXN2 expr inh)
Oc1cc(NCc2ccc(F)cc2)cc2cccnc12	ATXN viability inconclusive, HepG2 tox 11µM, ATXN2 expr inh inconclusive, TGFb SMAD3 inh inconclusive (no result: TDP1 cell noCPT, TDP1 cell CPT)
COc1cc(OC)c(OC)cc1CN(C)CC1CCCN(CCc2ccccc2F)C1 (stereo not given)	ATXN viability inconclusive, TDP1 cell noCPT inconclusive, TDP1 cell CPT 14.6µM (no result: ATXN2 expr inh)
CCOc1ccc(CN2CCN(c3ncnc4scc(-c5ccccc5)c34)CC2)cc1	TDP1 cell noCPT 8.2µM, TDP1 cell CPT inconclusive
CCOC(=O)C1Oc2ccccc2C(c2ccc(C)cc2)=C1C(=O)OC (stereo not given)	TDP1 cell noCPT inconclusive, TDP1 cell CPT inconclusive
C=CCn1c(SCC(=O)c2[nH]c(C)c(C(=O)OCC)c2C)nc2scc(-c3ccccc3)c2c1=O	TDP1 cell noCPT 16µM, TDP1 cell CPT 12µM
Cc1ccc(OCCn2c(C3CC(=O)N(Cc4ccc(F)cc4)C3)nc3ccccc32)c(C)c1 (stereo not given)	ATXN viability inconclusive, TDP1 cell noCPT 21µM, HepG2 tox 18µM, ATXN2 expr inh inconclusive, TDP1 cell CPT 26µM, TGFb SMAD3 inh inconclusive
CCCS(=O)(=O)NC(=O)C1(C)CCN(C(=O)C2(c3ccc(Cl)cc3)CCCC2)C1 (stereo not given)	none
O=C(OCc1ccc([N+](=O)[O-])cc1)C1CC(=O)N(Cc2ccccc2)C1 (stereo not given)	none
O=S(=O)(c1ccc(OC(F)(F)F)cc1)N1CCCC(N2CCOCC2)C1 (stereo not given)	none
O=C(COc1ccc(Cl)cc1)Nc1cc(S(=O)(=O)N2CCCCC2)ccc1N1CCCCC1	TDP1 cell noCPT 10.3µM, TDP1 cell CPT 2.91µM
COC(=O)N1C(=O)[C@@](c2ccccc2)(C2CCCCC2)N1C(=O)OC	ATXN viability 20µM, TDP1 cell noCPT 18µM, ATXN2 expr inh inconclusive, TDP1 cell CPT inconclusive, TGFb SMAD3 inh inconclusive
CN(Cc1ccccc1)C(=O)COC(=O)c1ccc[nH]c1=O	none
CCc1nc2ccc(C(=O)NCc3ccc(OC)cc3)cn2c1N(C)C(=O)Cc1ccccc1	TDP1 cell noCPT 21µM, TDP1 cell CPT inconclusive
CCn1c(=O)cc(OCC(=O)N(C)c2cc(Cl)ccc2C)c2ccccc21	ATXN viability inconclusive, TDP1 cell noCPT 23µM, TDP1 cell CPT 21µM, TGFb SMAD3 inh inconclusive
C[C@H](O)[C@@H]1CN2CCc3c([nH]c4ccccc34)[C@@H]2C[C@@H]1N(C)C(=S)Nc1ccc(C#N)cc1	TDP1 cell noCPT inconclusive, TDP1 cell CPT inconclusive, TGFb SMAD3 inh inconclusive
O=C(NCCC1CCCCN1S(=O)(=O)c1ccccc1)C(=O)NCc1ccco1 (stereo not given)	TDP1 cell CPT inconclusive
CCOC(=O)c1c(NC(=O)CSc2nnc(-c3ccccc3)n2CC)sc(C(C)=O)c1C	ATXN viability inconclusive, TDP1 cell noCPT inconclusive, TDP1 cell CPT inconclusive
CCCCn1c(O)c(N=Nc2ccccn2)c2ccccc21	TDP1 cell noCPT inconclusive, TDP1 cell CPT inconclusive, TGFb SMAD3 inh inconclusive
COc1ccc(CN2C(=O)c3c(c(C)n(C)c3C)C2C(=O)NC2CCC(C)CC2)cc1 (stereo not given)	none
CSc1nc(-c2ccc(Cl)cc2)nn1C(=O)c1ccccc1	TDP1 cell CPT inconclusive
Cc1ccc(NC(=S)Nc2cccnc2)c(S(=O)(=O)N2CCCCC2)c1	TDP1 cell noCPT 16µM, TDP1 cell CPT 23µM, TGFb SMAD3 inh inconclusive
CCC(=O)N(Cc1cc2c(C)ccc(C)c2[nH]c1=O)C1CCCCC1	TDP1 cell noCPT 16µM, TDP1 cell CPT inconclusive, TGFb SMAD3 inh inconclusive
CC(C)(C)NC(=O)c1ccc(COc2ccc(Cl)cc2Cl)o1	TDP1 cell noCPT inconclusive, ATXN2 expr inh inconclusive
CCn1c2ccccc2c2cc(NC(=O)C(C)Oc3ccccc3)ccc21 (stereo not given)	TDP1 cell noCPT inconclusive
CCOc1ccc(N(C)S(=O)(=O)c2ccc3[nH]cc(C(=O)NCC(OC)OC)c(=O)c3c2)cc1	TDP1 cell noCPT 26µM, TDP1 cell CPT inconclusive (no result: ATXN viability, ATXN2 expr inh)
COc1cc(NC(=O)Cn2cc(S(=O)(=O)N3CCC(C)CC3)c3ccccc3c2=O)cc(OC)c1OC	ATXN viability inconclusive, TDP1 cell noCPT inconclusive, TDP1 cell CPT inconclusive, TGFb SMAD3 inh inconclusive
CC(C)(C)OC(=O)C[C@@H]1C/C=C\C[C@@H](CC(=O)N(CCO)Cc2ccccc2)C(=O)NC[C@H](c2ccccc2)OC1=O	TDP1 cell noCPT inconclusive, TDP1 cell CPT 11.6µM
CCC/C=C(\CCC)C(NC(=O)OCC(C)C)c1ccc(C(=O)OC)cc1 (stereo not given)	TDP1 cell noCPT 14.6µM, TDP1 cell CPT 23.1µM
CCCCCn1c(C(Cc2ccccc2)NC(=O)COC)nc2ccccc21 (stereo not given)	ATXN viability inconclusive, TDP1 cell noCPT 26µM, TDP1 cell CPT 18µM
Cc1ccc(C)c(N2CCN(C(=O)c3cc4c(=O)n(Cc5cccnc5)ccc4nc3C)CC2)c1	TDP1 cell noCPT inconclusive, TDP1 cell CPT 23.1µM, TGFb SMAD3 inh inconclusive
COc1cc(C(=O)OCc2cccc(OC)c2OC)ccc1OCC(=O)N1CCOCC1	none
CC(C)(C)C(=O)OCC1OC(n2cnc(C(N)=O)n2)C(O)C1O (stereo not given)	TDP1 cell noCPT inconclusive, TDP1 cell CPT 16µM
COCCCNC(=O)c1ccc(Cn2c(=O)c3cccn3c3cccnc32)cc1	TDP1 cell noCPT inconclusive, TDP1 cell CPT inconclusive (no result: ATXN viability, ATXN2 expr inh)
Cc1cc(C(=O)CN2C(=O)C(=O)N(Cc3ccccc3)C2=O)c(C)n1-c1ccccc1F	TDP1 cell noCPT inconclusive
O=S1(=O)CC(N2CCCC2)CN1CCc1ccccc1 (stereo not given)	none
CCOc1ccccc1C(=O)Nc1ccc(-n2nncc2C(C)(C)C)cc1	TDP1 cell noCPT 14.6µM, TDP1 cell CPT 20.6µM, TGFb SMAD3 inh inconclusive
COc1ccc(N2CCN(C(=S)NC(C)c3ccccc3)CC2)cc1 (stereo not given)	ATXN viability inconclusive, TDP1 cell noCPT 15µM, TDP1 cell CPT inconclusive (no result: ATXN2 expr inh)
Cc1ccc(NC(=O)c2ncoc2-c2ccco2)cc1Cl	TDP1 cell noCPT inconclusive, TDP1 cell CPT inconclusive
CC1CN(C(=O)CCC(=O)NCc2ccccc2Cl)c2ccccc2S1 (stereo not given)	none
COc1ccccc1-c1noc2ncnc(Nc3ccccc3C)c12	TDP1 cell noCPT 15µM, TDP1 cell CPT 23µM
